In PubChem BioAssay AID504847 (National Center for Advancing Translational Sciences (NCATS), 2011) one finds max response, negative = inhibition and Potency data, which are given here for 90 compounds.

SMILES strings stand for the structures. Hit rate of the full screen: of about 400,000 compounds, about 3,700 (0.93%) were called active. Another 3% or so got no clear call; they are omitted. The full list was thinned out, with actives kept by preference. A structure can be active in one record and inactive in another. Values without a mark were called inactive. Calls follow the shape of the dose curve; as a rule, active = well fitted inhibition curve with a large enough effect; inconclusive = small, poorly fitted or top-dose-only effect, or another doubt; inactive = no such curve, though single readings can be large or run the other way.
% is scaled to controls: 0 for no effect and ±100 for the full control effect; potency is read from the fitted curve at half-maximal effect.

The target of the test is Vitamin D3 receptor (Homo sapiens) (UniProt P11473). Description: Inhibitors of the vitamin D receptor (VDR): qHTS. Particulars: VDR-SRC2-3 peptide fluorescence polarization, 2 h; max response, negative = inhibition: active compounds read low. An excerpt: The vitamin D receptor (VDR) is a ligand-activated transcription factor and is partially responsible for the regulation of the endocrine system. This includes the transcriptional regulation of genes involved in the production of the parathyroid hormone (PTH) and the regulation of the blood calcium level. High levels of PHT can cause hypercalcemia in the case of primary and tertiary hyperparathyroidism. The VDR-mediated gene regulation, activated by its ligand 1,25-dihydroxyvitamin D3 (1,25-(OH)2D3), is governed by the recruitment of coactivators. Our hypothesis is that small molecules, with the ability to inhibit the interaction between VDR and certain coactivators, are able to selectively modulate VDR-mediated transcription. Our long term objective is the application these VDR-coactivator inhibitors to study the role of VDR-coactivator binding for specific VDR regulated genes. Ultimately, these molecules can be developed into new treatments for hypercalcemic hyperparathyroidism. No small molecule or non-peptide inhibitors are known for the VDR-coactivator interaction.
Vitamin D3 receptor (Homo sapiens), sequence (P11473 whole entry, looked up): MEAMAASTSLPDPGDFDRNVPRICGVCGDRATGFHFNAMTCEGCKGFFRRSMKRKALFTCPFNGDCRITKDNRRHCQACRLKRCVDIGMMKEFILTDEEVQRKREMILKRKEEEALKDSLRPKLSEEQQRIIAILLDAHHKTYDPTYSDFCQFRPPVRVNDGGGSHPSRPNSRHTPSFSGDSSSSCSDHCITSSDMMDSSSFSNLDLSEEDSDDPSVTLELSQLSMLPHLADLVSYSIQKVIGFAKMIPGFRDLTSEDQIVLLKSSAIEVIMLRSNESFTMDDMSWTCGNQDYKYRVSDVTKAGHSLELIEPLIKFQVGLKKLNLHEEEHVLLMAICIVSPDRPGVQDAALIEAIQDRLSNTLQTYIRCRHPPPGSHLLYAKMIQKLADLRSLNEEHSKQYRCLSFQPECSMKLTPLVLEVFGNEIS
In a collaboration between the University of Wisconsin, Milwaukee and the NIH Chemical Genomics Center (NCGC) a HTS-compatible enzymatic assay was developed. The assay uses fluorescence polarization as its read-out to measure the inhibition between VDR and coregulator peptide SRC2-3 exerted by small molecules. This assay was used to screen the NIH Molecular Libraries Small Molecule Repository (MLSMR).
NIH Chemical Genomics Center [NCGC]
NIH Molecular Libraries Probe Centers Network [MLPCN]
Assay Submitter (PI): Alexander Arnold, University of Wilwaukee
Both solutions are kept at 4 deg C and protected from light and dispensed using a Kalypsys dispenser. Then 23nl of compounds and controls are added with Kalypsys pintool. […] Plate is centrifuged at 1000 RPM for 15 seconds to remove any residual bubbles. The plate is then incubate at ambient room temperature for 2 hours.
In general terms: In qHTS, concentration-response curves come from the screen itself.
`O=C(O)c1ccc(Nc2nc(-c3ccccc3)c3cc(Br)ccc3n2)cc1`: the max response, negative = inhibition was -8.21%.
As for `CCN1/C(=C/C(=S)Nc2ccccc2)Sc2ccccc21`, the Potency is 70.8 µM (active).
Turning to `CCC1(c2ccccc2)NC(=O)N(CC(=O)c2ccc3c(c2)OCO3)C1=O` (stereo unspecified), the max response, negative = inhibition is 7.42%.
For `CCN(CC)c1ccc(NC(=O)Cn2nc3c(cc2=O)CCCC3)c(C)c1`, the max response, negative = inhibition is 2.95%.
The same measure, in the same setting: as for `CCOC(=O)c1c(S(=O)(=O)N2CCCC(C(=O)NCc3ccc(F)cc3)C2)c(C)n(CC)c1C` (stereo unspecified), the figure is 12%; as for `CO[C@@]12[C@@H](COC(N)=O)C3=C(C(=O)C(C)=C(N)C3=O)N1C[C@@H]1N[C@@H]12`, 1.74%; as for `Cc1ccc(C2c3[nH]c4ccccc4c3CCN2C(=O)c2cccc(C)c2)cc1` (stereo unspecified), 4%.
Turning to `CCNc1ncc2ncc(=O)n(Cc3cccc(OC)c3)c2n1`, the Potency is 50.1 µM (active).
In the case of `CCOCCn1ccc2c(OCC(=O)NCc3ccc(C)cc3)cccc2c1=O`, the max response, negative = inhibition was 10.6%.
The same measure, in the same setting: as for `CC1CN(Cc2ccco2)C(=S)N(c2ccccc2)C1=O` (stereo unspecified), the figure is 8.1%.
`Cc1ccc(NC(=S)NCCc2ccc(Cl)cc2)c(C)c1`: the max response, negative = inhibition was 2.39%.
The same measure, in the same setting: as for `O=C(c1csnn1)N1CCC[C@@]2(CCN(Cc3nccs3)C2)C1`, the figure is 1.05%; as for `CCOC(=O)c1nnn(CC(=O)NC(=O)Nc2ccccc2F)c1C(=O)OCC`, 1.08%.
On the same count and under the same terms, the same measure for `Cc1nnc(Sc2nc3c(c(=O)[nH]c(=O)n3C)n2Cc2ccccc2)s1`: -19.6%.
Regarding `CN(C)N=Nc1ccc2nc[nH]c2c1`, the Potency was 35.5 µM (active).
As to `CN(C)c1nc(=Nc2cccc(Cl)c2)ss1`, the Potency was 25.1 µM (active).
For the compound `COc1ccc(CS(=O)/C(Cl)=C(/Cl)C(=O)Nc2ccc(OC)nc2)cc1` (stereo unspecified), the Potency is 20 µM (active).
Take `Cc1ccc(C)c(NC(=O)C2CCCN(S(=O)(=O)c3cn(C)cn3)C2)c1` (stereo unspecified): the max response, negative = inhibition is 2.5%.
As to `CCOc1cc(C(=O)OCC(=O)Nc2cccc(C)c2)ccc1OCC(=O)N1CCOCC1`, the max response, negative = inhibition is 8.55%.
`CSc1nnc(NC(=O)c2nc(S(=O)(=O)Cc3ccc(C)cc3)ncc2Cl)s1`: the Potency was 11.2 µM (active).
For `O=c1[nH]c(SCc2cccc(F)c2)nc2ccccc12`, the max response, negative = inhibition is -6.23%.
The same measure, in the same setting: the same measure for `CCOc1ccc(C(=O)CCC(=O)Nc2ccncc2)cc1`: -4.74%; for `CC(C)CC(=O)NC(=S)Nc1cc(C(=O)O)ccc1Cl`: -4.96%; for `COc1ccc(OC)c(NC(=O)C2CCN(S(=O)(=O)c3ccc(C)cc3)CC2)c1`: 29.3%.
Same read-out and setting: as for `COc1cc(/C=N/N2CCN(c3ccccc3)CC2)ccc1OC(C)=O`, the figure is -1.69%; as for `COc1ccc(NC(=O)CSc2nnc(-c3nnn(-c4ccc(F)cc4)c3C)o2)cc1`, 15.3%; as for `COc1cc(C(=O)N(Cc2ccc(C(C)C)cc2)C2CCS(=O)(=O)C2)cc(OC)c1OC` (stereo unspecified), -4.09%.
Turning to `COc1cc(NC(=O)CSc2nc3nc(C)c(Cc4ccc(C)cc4)c(C)n3n2)cc(OC)c1OC`, the max response, negative = inhibition is 12.5%.
Still for that read-out and setting: as for `C[C@@H]1O[C@@H](OC[C@H]2O[C@@H](Oc3c(-c4cccc(O)c4O)oc4cc(O)cc(O)c4c3=O)[C@H](O)[C@@H](O)[C@@H]2O)[C@H](O)[C@H](O)[C@H]1O`, the figure is 2.29%.
For `O=C(c1cc(-c2ccc(F)cc2)on1)N1CCN(c2ccc(F)cc2)CC1`, the Potency was 70.8 µM (active) and the max response, negative = inhibition was -26.1%.
On to `Cc1ccc(CSCC2Nc3ccc(C(=O)N4CCN(c5ccc(F)cc5)CC4)cc3NC2=O)cc1` (stereo unspecified), for which the Potency is 79.4 µM (active).
`Cc1ccc(-c2cnc(NCc3ccc(C(C)C)cc3)n2C)cc1`: the max response, negative = inhibition was -12.2%.
Same read-out and setting: the same measure for `CCOc1cccc(CC(=O)N2CCc3c([nH]c4ccccc34)C2c2ccc(OC)cc2)c1OCC` (stereo unspecified): 11.9%; for `Cc1nc2cnc(N3CCNCC3)nc2n(CCc2ccccc2)c1=O`: -10.9%; for `O=C(CN1CCOCC1)Nc1cccc([N+](=O)[O-])c1`: -1.57%.
Same read-out and setting: as for `O=C(Nc1ccccc1-c1nnn(CC(=O)N2CCN(c3ccccc3)CC2)n1)c1cccs1`, the figure is -0.102%; as for `COCCNC(=O)CSc1nc(-c2ccccc2)[nH]c1-c1ccc(C)cc1`, -12.4%.
Consider `CCOC(=O)c1c(NC(=O)c2ccc(S(=O)(=O)N3CCCC(C)C3)cc2)sc2c1CCN(C(C)C)C2` (stereo unspecified), for which the max response, negative = inhibition is 21.6%.
As to `COc1ccc(NC(=O)c2cc3cc(C)ccc3n2C)cc1`, the max response, negative = inhibition was 8.19%.
As to `COc1ccc(-c2cc(C(=O)NC(C(=O)O)C(C)C)c(C)o2)cc1OC` (stereo unspecified), the max response, negative = inhibition is -0.859%.
With `O=C(CSc1nnc(CNC(=O)c2ccccc2)n1-c1ccc(F)cc1)Nc1ccccc1F`, the max response, negative = inhibition was 2.71%.
In the case of `CCCN(CCC)CCCNC(=O)Cn1cc2c(n1)-c1c(oc(C(=O)N3CCCC3)c1C)CC2`, the max response, negative = inhibition is 4.81%.
The same measure, in the same setting: the same measure for `Cc1ccc(C)c(N2CCN(S(=O)(=O)c3ccc4c(c3)C(C(C)C)C(=O)N4)CC2)c1` (stereo unspecified): 8%; for `CC(=O)N1CCN(C(=O)c2cc(-c3ccc(C)o3)nc3ccccc23)CC1`: -3.82%; for `Cc1ccc(NC(=O)Cc2ccc(NC(=O)N3CCCCc4ccccc43)cc2)cc1`: 6.32%.
Same read-out and setting: as for `Cc1cc(C(=O)Nc2cccc(C(F)(F)F)c2)c2c(C)nn(-c3cccc(F)c3)c2n1`, the figure is -0.555%; as for `COc1ccc(Br)cc1C1C2C=CCC(C)C2C(=O)N1Cc1ccccc1` (stereo unspecified), -6.47%.
On the same count and under the same terms, as for `CCOc1ccccc1CNC(=O)c1cnc2c(-c3ccc(OCC)c(OCC)c3)c(C)nn2c1C`, the figure is 12.6%; as for `CCN1C(=O)c2ccccc2Sc2ccc(NC(=O)Cc3ccc(OC)cc3)cc21`, 7.46%.
For the compound `Cc1ccccc1NC(=O)Cn1c(=O)n(CCCCC(=O)NCc2ccccc2Cl)c(=O)c2ccccc21`, the max response, negative = inhibition is -9.56%.
Still for that read-out and setting: the same measure for `Cc1ccccc1-c1nc(CS(=O)(=O)CC(=O)Nc2cc(Cl)cc(Cl)c2)c(C)o1`: 13%.
Still for that read-out and setting: the same measure for `CN(C)c1nccc(NCc2ccccc2)c1C#N`: 28.6%.
In the case of `Cc1cccc(-c2nc(SCc3ccc(Br)cc3)n3[nH]c(=O)cc3n2)c1`, the max response, negative = inhibition was 11.8%.
With `CCOC(=O)c1ccc(NC2=CC(c3ccc(OCC)cc3)N(c3ccc(C(=O)OCC)cc3)C2=O)cc1` (stereo unspecified), the Potency was 28.2 µM (active).
As for `Cc1cccc(NC(=O)CSc2ncc(-c3ccccc3)[nH]2)c1C`, the max response, negative = inhibition was -15.6%.
Regarding `O=C(O)C(c1ccccc1)N1C(=O)/C(=C\c2ccc(-c3cccc(Cl)c3)o2)SC1=S` (stereo unspecified), the Potency was 79.4 µM (active).
On to `CCOc1ccc(NC(=O)c2c(NC(=O)Cc3ccccc3)sc3c2CCCCC3)cc1`, for which the Potency was 17.8 µM (active).
Take `COc1cc(NC(=O)c2noc3c2CSc2ccccc2-3)cc(OC)c1OC`: the max response, negative = inhibition was 1.93%.
Same read-out and setting: as for `Cc1ccc2nc(/C(C#N)=C/c3ccc(-c4ccc(C(=O)OC(C)C)cc4)o3)[nH]c2c1`, the figure is -0.457%; as for `CC(C)(C)c1ccc(C(=O)N2CCC(c3nc(-c4ccc(S(=O)(=O)N5CCCC5)cc4)no3)CC2)cc1`, -2.01%.
Same read-out and setting: as for `COc1cc(OC)c(NC(=O)Cc2ccc(-n3c(C)nc4cccnc43)cc2)cc1Cl`, the figure is 1.5%; as for `CCOc1cccc(CC(=O)N2CCc3c([nH]c4ccccc34)C2c2ccc(F)cc2)c1OCC` (stereo unspecified), 6.55%; as for `Cc1ccc(-c2nn3c(=O)cc(CN4CCN(S(=O)(=O)c5ccc(Cl)cc5)CC4)nc3s2)cc1`, 6.31%.
Consider `COc1ccc(-n2ccnc(NCCc3ccc(Cl)cc3)c2=O)cc1OC`, for which the max response, negative = inhibition was 6.6%.
The same measure, in the same setting: as for `COc1ccc(OC)c([C@H](O)CNC(=O)CN)c1`, the figure is 6.34%; as for `Nc1ncc(S(=O)(=O)Nc2ccc(OC(F)(F)F)cc2)cn1`, 5.75%.
On the same count and under the same terms, the same measure for `Cc1ccc(C)c(N2CCN(C(c3ccccc3)c3nnc(-c4ccccc4)o3)CC2)c1` (stereo unspecified): 0%.
Consider `O=C(O)CCn1cc(/C=C/C(=O)c2ccc(Cl)cc2)c(-c2cccc(Br)c2)n1`, for which the Potency was 15.8 µM (active).
In the case of `c1ccc2c(C[n+]3csc4ccccc43)cccc2c1`, the Potency was 44.7 µM (active).
`C#CCOc1ccccc1/C=C1/C(=O)ON=C1C`: the max response, negative = inhibition is -13.5%.
On to `O=C(CCCn1c(=O)c2cccn2c2cccnc21)NCc1ccc(F)cc1`, for which the max response, negative = inhibition was 8.91%.
In the case of `COc1ccc2oc(-c3ccc(C)c(NC(=O)c4sc5ccccc5c4Cl)c3)nc2c1`, the max response, negative = inhibition was -13.7%.
Same read-out and setting: as for `COc1ccc(CCC(=O)NCc2ccc3c(c2)CCN3C(=O)c2ccc(F)cc2)cc1`, the figure is 1.51%; as for `COc1ccc(C2Nc3ccc(NC(=O)COC(C)=O)cc3C(=O)N2Cc2ccccc2)cc1COc1ccc(NC(C)=O)cc1` (stereo unspecified), -2.53%; as for `CCOC(=O)c1cc2c(=O)n3ccccc3nc2n(CCCOC)c1=NC(=O)C(C)(C)Oc1ccc(Cl)cc1`, -19.6%.
For `CC1=NN(c2ccc(Cl)c(C(=O)O)c2)C(=O)/C1=C/c1ccc(-c2ccccc2[N+](=O)[O-])o1`, the Potency was 50.1 µM (active).
For the compound `N#Cc1ccccc1-n1c(N)c(C(=O)N2CCCC2)sc1=S`, the Potency is 50.1 µM (active).
Consider `COCCNC(=S)Nc1cc(S(=O)(=O)N2CCOCC2)ccc1N1CCCCC1`, for which the Potency was 35.5 µM (active).
In the case of `O=C(Nc1ccc([N+](=O)[O-])cc1)OCCc1ccccn1`, the max response, negative = inhibition was -15.4%.
On the same count and under the same terms, the same measure for `COc1ccc(Cc2nc3ccc(C(=O)NCc4ccc(OC)cc4OC)cc3o2)cc1`: 0.0782%; for `O=C(Nc1ccc(N2CCOCC2)cc1)c1ccc(-c2ccccc2[N+](=O)[O-])o1`: -16.6%.
On the same count and under the same terms, the same measure for `CCOC(=O)c1ccc(CN(Cc2ccccc2)S(=O)(=O)c2ccc(Cl)cc2)cc1`: 9.71%.
As for `Cc1sc2ncn(CC(=O)N3CCN(c4ccc(F)cc4)CC3)c(=O)c2c1S(=O)(=O)N1CCN(c2ncccn2)CC1`, the max response, negative = inhibition was -10.1%.
The same measure, in the same setting: the same measure for `CC(Nc1ccc(-c2nc(-c3ccco3)no2)cc1[N+](=O)[O-])c1ccccc1` (stereo unspecified): 0.644%.
Turning to `O=C(CSc1nc2ccccc2o1)N/N=C/c1ccccc1C(=O)O`, the max response, negative = inhibition was -26.3%.
On to `Cc1ccc(F)cc1NC(=O)CCSc1nc(-c2ccco2)cc(C(F)(F)F)n1`, for which the max response, negative = inhibition was 7.81%.
Same read-out and setting: as for `Cc1ccc(-c2cc(-c3coc4ccccc4c3=O)c3c(n2)-c2cc(Cl)ccc2OC3)cc1`, the figure is 2.47%.
The same measure, in the same setting: as for `Cc1ccc(C)c(N2CCN(C(=O)Cn3ncc4c(=O)oc5ccc(C)cc5c43)CC2)c1`, the figure is -7.32%; as for `Cc1ccc2nc(CNC(=O)c3ccccc3)[nH]c2c1`, 11.1%.
For `COc1ccc(N(C(=O)c2cccnc2)S(=O)(=O)c2ccc(OC)c(OC)c2)cc1`, the max response, negative = inhibition is 2.95%.
